High-throughput results: PubChem, National Center for Advancing Translational Sciences (NCATS)
Hits are enriched below; roughly 4.6% of the tested compounds scored in any of these assays.
TRHR PAM: allosteric enhancers of human TRH receptor. P34981. TRHR cells, fluo-8 calcium fluorescence, EC20 TRH enhancement. enhancement, % at 2 µM. actives 0.66% (n = 360,000). AID 493056; in the data active means enhancement above about 30%; further: 0% is about no effect
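TRHR-expressing cells loaded with fluo-8 calcium dye were read kinetically (ex 480/em 530) during compound addition, then stimulated with an EC20 of TRH (10 nM final). Enhancement of the Gq-mediated intracellular calcium response was scored.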
D1 ag: human D1 receptor agonism; actives 1% (n = 360,000); activation, % at 2 µM; P21728; HEK293 T-REx D1 cells, calcium flux, agonist mode; AID 504660; further: 0% is about no effect
Target sequence (P21728 whole entry, looked up): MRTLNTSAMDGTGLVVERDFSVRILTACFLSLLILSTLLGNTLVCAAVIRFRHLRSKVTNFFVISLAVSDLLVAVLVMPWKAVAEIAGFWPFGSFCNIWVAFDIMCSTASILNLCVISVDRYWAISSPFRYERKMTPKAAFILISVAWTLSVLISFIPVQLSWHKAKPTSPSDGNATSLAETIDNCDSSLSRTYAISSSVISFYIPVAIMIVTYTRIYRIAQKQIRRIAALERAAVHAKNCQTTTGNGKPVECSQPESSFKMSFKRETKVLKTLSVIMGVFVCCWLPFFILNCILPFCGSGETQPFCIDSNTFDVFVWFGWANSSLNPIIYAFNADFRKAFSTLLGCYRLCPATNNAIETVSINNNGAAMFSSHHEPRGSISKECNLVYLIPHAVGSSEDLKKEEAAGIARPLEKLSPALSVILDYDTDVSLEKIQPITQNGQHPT
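Tetracycline-induced HEK293 TREx D1 cells, force-coupled to calcium signalling, were dye-loaded with a no-wash calcium kit. Compound was pin-added after a 10 s baseline. Fluorescence was read kinetically at 1 cycle/s for 180 s, with calcium rises flagged as agonism.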
TRHR ag: activates the human TRH receptor. TRHR cells, calcium flux fluo-8, FDSS agonist mode. P34981. activation, % at 2 µM. actives 0.18% (n = 360,000). AID 493084; further: 0% is about no effect
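In this calcium-flux screen, cells bearing human TRHR are dye-loaded with fluo-8, baselined for 10 cycles, then exposed to library compounds; positive kinetic calcium responses during the agonist phase mark hits, with TRH as control.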
D1 potentiator: potentiators of human D1 dopamine receptor | HEK293 TREx D1 cells, calcium flux, dopamine EC20 potentiation | actives 0.036% (n = 360,000) | P21728 | potentiation, % at 10 µM; in the data active means potentiation above about 30%; further: 0% is about no effect
D1 antagonist: antagonists of human D1 dopamine receptor; AID 504652; HEK293 TREx D1 cells, calcium flux, dopamine EC80; hits give low values; activity change, negative = inhibition, % at 10 µM; actives 3.2% (n = 360,000); P21728; in the data active means activity change below about -30%; further: on the % scale 0 is the no-effect control and ±100 the full control effect
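Inducible Hek293 Trex D1 cells (tetracycline, overnight, 30 C). Calcium dye 30–90 min RT. Antagonist mode: EC80 dopamine added after 180 s compound read.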
* marks the source's active call; other numbers are inactive results; · = no result shown. Unless noted, no stated cut-off is given here; in the data, active means activation above about 30%; inactive means the rest.

SMILES	TRHR PAM	D1 ag	TRHR ag	D1 potentiator	D1 antagonist
COc1ccc(CNCCNC(=O)c2nonc2N)cc1OC	-3	-1	0	-7	8
O=C(CSc1cn(CC(=O)N2CCCCCC2)c2ccccc12)Nc1ccccc1F	-7	7	-1	-6	-12
Cc1ccc(/C=C2/NC(=O)N(Cc3ccccc3F)C2=O)s1	-1	43*	14	-4	9
CN1CCN(C(=O)c2ccc(CS(=O)Cc3ccc(Cl)cc3)o2)CC1 (stereo unspecified)	-1	3	1	0	-34*
O=C(Nc1cccc(-c2ccc(N3CCCCC3)nn2)c1)C(F)(F)F	3	12	-1	-11	-33*
COc1ccc(/C=N/N=C2\CC3CCC2(C)C3(C)C)cc1O (stereo unspecified)	3	3	0	-1	6
COc1ccc2nc(SCC(=O)N(C)CC(=O)Nc3ccc(F)cc3)[nH]c2c1	36*	0	0	-5	8
Cc1ccc(S(=O)(=O)n2nc(-c3ccccc3)nc2NCc2ccc(Cl)cc2)cc1	6	5	3	0	-57*
Cc1nn(C(=O)COc2ccc(Cl)cc2)c(C)c1Sc1ccccc1	-5	12	0	-4	-37*
CN1N=C(C(=O)Nc2ccc3c(c2)CCC3)CCC1=O	-1	1	0	-3	-32*
COc1ccc(NC(=O)CSc2c(C(C)C)cnc3c2c(=O)n(C)c(=O)n3C)c(OC)c1	2	-1	0	-3	-4
Cc1ccc(NC(=S)NCCSc2ccc(Cl)cc2)cc1	-6	22	1	-10	-37*
Cc1cc(C)c(Cn2c(=O)n(CCCC(=O)NCc3ccc4c(c3)OCO4)c(=O)c3sccc32)c(C)c1	-4	1	-1	1	-6
Cc1ccc2cc3cc(C(=O)N4CCN(c5ccccc5)CC4)oc3nc2c1	-3	0	0	-1	10
CCN(C1CCS(=O)(=O)C1)S(=O)(=O)c1ccc2ccccc2c1 (stereo unspecified)	-3	5	0	-8	0
CC(C)OCCCNC(=O)NC(=O)c1ccc(Cl)cc1	-4	12	2	-1	-18
O=C(c1ccc(Cl)cc1)N1CCCC(C(=O)N2CCCCC2)C1 (stereo unspecified)	-4	2	0	-4	16
CCOc1ccc(OCc2ccc(C(=O)N(CC)CC)cc2)cc1	-3	16	0	-6	-42*
O=C(Nc1ccc(CN2CCCCC2)cc1)Nc1ccc(Br)cc1Cl	-4	9	0	-6	-5
CCC(=O)Nc1nnc(/C=C/c2ccc(OC)cc2)s1	7	2	1	0	-48*
Cc1ccc(C)c(S(=O)(=O)NCC(c2ccco2)S(=O)(=O)c2ccc(F)cc2)c1 (stereo unspecified)	3	22	0	-3	·
CC(C)OCCCNC(=O)Cc1ccc(NC(=O)N2CCCCc3ccccc32)cc1	36*	2	0	-4	6
CC(C)(C)C(=O)Nc1ccc2nc(SCC(=O)N3CCc4ccccc43)sc2c1	12	17	-2	4	45
O=S(=O)(NCCS(=O)(=O)N1CCN(c2ccccc2F)CC1)c1ccc(Cl)cc1	-3	3	0	-2	-15
CCOC(=O)c1sc2nc(CSc3ccccc3)nc(N3CCCN(C)CC3)c2c1C	-3	30*	2	-5	55
SMILES	TRHR PAM	D1 ag	TRHR ag	D1 potentiator	D1 antagonist
COc1ccc(N=Nc2nc3cc(Br)c(Br)cc3n2C)c(OC)c1	-2	88*	55*	-5	-12
CCC(=O)c1ccc(OCC(O)CNCc2ccc(F)cc2)cc1 (stereo unspecified)	2	10	1	-1	-5
COc1cc(OC)cc(C(=O)N[C@H](C(=O)NCc2ccc(F)cc2)C(C)C)c1	11	0	-1	6	5
CC(C)(C)n1cnnc1Sc1ncccc1[N+](=O)[O-]	3	3	1	11	-32*
Cc1cc(C)cc(Nc2cc(C)nc3nc(-c4ccco4)nn23)c1	0	3	0	0	-39*
O=C(c1ccccc1)N1N=C(c2ccccc2)CC1c1cccs1 (stereo unspecified)	4	4	1	-9	-67*
